Results reported in PubChem BioAssay.
Unmarked numbers belong to inactive results. For part of these data: Entries with a potency or affinity are not part of this list. The source made the active and inactive calls. Unless noted, no rule for the calls is given here.

Assays:
[1] = antimalarial activity against Dd2 strain (AID 2302;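 active = growth inhibition above 50% at the single 2 µM test dose, taken to imply half-maximal potency below 2 µM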;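 also: 0% = DMSO untreated growth and 100% = chloroquine plus artemisinin killed control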); details: P. falciparum Dd2 in RBCs, LDH growth readout, 72 h; at 2 µM; stronger effect = higher value
[2] = HepG2 cytotoxicity, primary screen, cytotoxicity control for P. falciparum antimalarial project, cell-based, ATP luminescence (AID 2303;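 active = inhibition above 50%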;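 also: 0% = DMSO wells and 100% = digitonin-killed cells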); details: HepG2 viability, 24-48 h, at 10 µM, stronger effect = higher value
[3] = biological target: L-lactate dehydrogenase (Plasmodium falciparum (isolate CDC / Honduras)) (UniProt Q27743); experiment: PfLDH activity inhibition – cell lysate, 3D7 strain, counter-screen for P. falciparum growth inhibition project (AID 2304);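 also: 0% = vehicle and 100% = reference inhibitor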; details: P. falciparum 3D7 crude extract, LDH APAD/NBT absorbance; at 2 µM; stronger effect = higher value
[4] = inhibition of 3D7 malaria parasite growth – strain 3D7 (AID 2306);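 also: 0% = DMSO wells and 100% = chloroquine plus artemisinin control wells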; details: P. falciparum 3D7 erythrocytic growth, LDH absorbance, 72 h; at 2 µM; stronger effect = higher value
[5] = biological target: Calcium-dependent protein kinase 1 (Plasmodium falciparum (isolate 3D7)) (UniProt P62344); experiment: PfCDPK1 kinase inhibitors, biochemical, TCAMS library (AID 1159585; cut-off not given, nearly all actives have IC50 up to about 0.98 µM;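 also: inhibitors leave more ATP so luminescence rises with inhibition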); details: recombinant PfCDPK1, Kinase-Glo ATP depletion luminescence
[6] = biological target: Plasmodium falciparum protein kinase 6 (PK6, PF3D7_1337100) (UniProt Q8IDW1); experiment: PfPK6 kinase inhibitors, biochemical, TCAMS library (AID 1159586); details: recombinant PfPK6, Kinase-Glo ATP depletion luminescence
[7] = biological target: Protein kinase 7 (PK7), Plasmodium falciparum 3D7 (PF3D7_0213400) (UniProt Q7YTF7); experiment: inhibition of Plasmodium PK7 catalytic activity – biochemical, TCAMS antimalarial set, Kinase-Glo luminescence (AID 1159587); details: recombinant PfPK7, Kinase-Glo ATP depletion luminescence
[8] = biological target: Calcium-dependent protein kinase 4 (Plasmodium falciparum (isolate 3D7)) (UniProt Q8IBS5); experiment: PfCDPK4 kinase inhibitors, biochemical, TCAMS library (AID 1159588; cut-off not given, nearly all actives have IC50 up to about 0.91 µM); details: recombinant PfCDPK4, Kinase-Glo ATP depletion luminescence
Sequence of Calcium-dependent protein kinase 4 (Plasmodium falciparum (isolate 3D7)) (Q8IBS5 whole entry, looked up): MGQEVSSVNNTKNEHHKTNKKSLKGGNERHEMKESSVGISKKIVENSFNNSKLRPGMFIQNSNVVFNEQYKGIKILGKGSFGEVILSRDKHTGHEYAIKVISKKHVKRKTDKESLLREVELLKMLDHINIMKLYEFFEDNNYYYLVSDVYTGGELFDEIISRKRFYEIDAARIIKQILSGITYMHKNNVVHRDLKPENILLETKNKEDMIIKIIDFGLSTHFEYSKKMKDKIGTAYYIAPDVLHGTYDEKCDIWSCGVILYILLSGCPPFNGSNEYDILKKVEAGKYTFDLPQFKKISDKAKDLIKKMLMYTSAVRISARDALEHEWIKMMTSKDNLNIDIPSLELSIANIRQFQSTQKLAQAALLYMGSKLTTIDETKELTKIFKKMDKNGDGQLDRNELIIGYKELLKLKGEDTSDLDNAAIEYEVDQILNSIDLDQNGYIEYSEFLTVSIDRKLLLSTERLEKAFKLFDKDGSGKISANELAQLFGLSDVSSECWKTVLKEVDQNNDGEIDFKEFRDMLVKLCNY

Sequence of Protein kinase 7 (PK7), Plasmodium falciparum 3D7 (PF3D7_0213400) (Q7YTF7 1-343): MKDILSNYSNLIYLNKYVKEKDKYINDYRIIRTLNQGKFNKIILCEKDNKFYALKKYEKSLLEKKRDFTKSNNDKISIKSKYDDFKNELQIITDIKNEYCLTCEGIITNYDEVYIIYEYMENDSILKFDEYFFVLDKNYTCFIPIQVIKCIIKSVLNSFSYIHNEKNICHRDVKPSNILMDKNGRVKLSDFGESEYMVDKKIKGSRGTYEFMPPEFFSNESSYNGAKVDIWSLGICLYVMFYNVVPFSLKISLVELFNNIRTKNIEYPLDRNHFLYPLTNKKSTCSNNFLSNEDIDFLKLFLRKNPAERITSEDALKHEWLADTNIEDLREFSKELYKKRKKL
Sequence of Plasmodium falciparum protein kinase 6 (PK6, PF3D7_1337100) (Q8IDW1 1-305): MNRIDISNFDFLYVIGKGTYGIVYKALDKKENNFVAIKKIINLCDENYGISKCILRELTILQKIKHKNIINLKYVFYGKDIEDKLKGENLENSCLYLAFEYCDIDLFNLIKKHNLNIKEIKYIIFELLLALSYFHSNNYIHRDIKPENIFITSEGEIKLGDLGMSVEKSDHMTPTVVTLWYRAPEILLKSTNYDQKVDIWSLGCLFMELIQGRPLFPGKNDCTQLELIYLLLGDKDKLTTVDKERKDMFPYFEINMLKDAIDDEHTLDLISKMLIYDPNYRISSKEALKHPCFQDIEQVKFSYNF
Sequence of Calcium-dependent protein kinase 1 (Plasmodium falciparum (isolate 3D7)) (P62344 whole entry, looked up): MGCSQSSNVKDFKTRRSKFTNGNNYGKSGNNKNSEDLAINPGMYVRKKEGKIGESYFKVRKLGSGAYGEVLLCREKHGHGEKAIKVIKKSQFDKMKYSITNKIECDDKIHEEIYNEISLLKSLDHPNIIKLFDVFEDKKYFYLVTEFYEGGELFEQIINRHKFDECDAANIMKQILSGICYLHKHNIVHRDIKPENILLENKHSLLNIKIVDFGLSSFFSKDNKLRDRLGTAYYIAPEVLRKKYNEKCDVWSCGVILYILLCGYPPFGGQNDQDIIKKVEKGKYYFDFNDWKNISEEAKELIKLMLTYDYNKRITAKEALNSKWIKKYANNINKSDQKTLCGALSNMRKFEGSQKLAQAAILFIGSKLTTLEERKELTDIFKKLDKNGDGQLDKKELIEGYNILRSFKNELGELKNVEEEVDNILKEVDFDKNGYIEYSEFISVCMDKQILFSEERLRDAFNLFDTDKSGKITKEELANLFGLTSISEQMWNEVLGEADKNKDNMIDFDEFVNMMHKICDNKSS
Sequence of L-lactate dehydrogenase (Plasmodium falciparum (isolate CDC / Honduras)) (Q27743 whole entry, looked up): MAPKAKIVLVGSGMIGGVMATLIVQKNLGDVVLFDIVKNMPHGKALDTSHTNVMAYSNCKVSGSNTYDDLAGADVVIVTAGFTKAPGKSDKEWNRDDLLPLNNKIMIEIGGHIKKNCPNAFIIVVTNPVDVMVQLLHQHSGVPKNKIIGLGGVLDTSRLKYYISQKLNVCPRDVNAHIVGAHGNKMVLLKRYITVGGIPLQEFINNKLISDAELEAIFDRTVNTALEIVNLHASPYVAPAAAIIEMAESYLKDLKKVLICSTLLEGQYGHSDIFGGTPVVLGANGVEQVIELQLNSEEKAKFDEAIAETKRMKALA

Structure (SMILES)	growth inhibition [1]	inhibition [2]	inhibition [3]	growth inhibition [4]	outcome [5]	outcome [6]	outcome [7]	outcome [8]
CC1CCC(C[C@@H](C(=O)N[C@H](C(=O)Nc2nccs2)[C@@H](C)O)[C@H](CCC(F)(F)F)N(O)C=O)CC1 (stereo partly drawn)	94% (active)	-8%	3%	95% (active)	inactive	inactive	inactive	inactive
Cc1[nH]c(C)c(-c2ccc(Oc3cc(Cl)cc(Cl)c3)cc2)c(=O)c1Br	97% (active)	–	-6%	96% (active)	inactive	inactive	inactive	inactive
CCCc1ccc(Cc2cnc3nc(N)nc(N)c3c2C)cc1	-3%	–	4%	98% (active)	inactive	inactive	inactive	inactive
Nc1nc(N)c2c3c(ccc2n1)CCC3	2%	–	-3%	92% (active)	inactive	inactive	inactive	inactive
CCNC(=NCc1ccccc1)NCCCCCCNC(=NCc1ccccc1)NCC	95% (active)	–	-5%	96% (active)	inactive	inactive	inactive	inactive
CCOC(=O)c1c(NC(=O)c2ccccc2)sc2c(O)c(CNC3CCCCC3)ccc12	98% (active)	6%	1%	99% (active)	inactive	inactive	inactive	inactive
COc1cc(Cc2cnc(N)nc2N)cc(OCCCS(=O)(=O)O)c1OC	-6%	–	1%	88% (active)	inactive	inactive	inactive	inactive
O=C(NC1CCC(N2CCC(c3ccccc3C(F)(F)F)CC2)CC1)c1cc2ccccc2[nH]1 (stereo not drawn)	98% (active)	80% (active)	-5%	100% (active)	inactive	inactive	inactive	inactive
Nc1nc(N)c2c(ccc3c2cnn3Cc2cccnc2)n1	96% (active)	–	0%	95% (active)	inactive	inactive	inactive	inactive
Cc1cnc(NCC2CCCCC2)nc1NCC(=O)Nc1ccccc1	51% (active)	21%	0%	90% (active)	inactive	inactive	inactive	inactive
CC(C)Oc1ccc2ccccc2c1CNCCCCCCNCc1c(OC(C)C)ccc2ccccc12	90% (active)	–	-7%	99% (active)	inactive	inactive	inactive	inactive
Cc1cccc2[nH]c(-c3cccc(-c4cccc(NC(=O)Cc5cnc[nH]5)c4)c3)nc12	100% (active)	32%	-4%	102% (active)	inactive	inactive	inactive	inactive
COc1ccc2c(OC)cccc2c1CNCCCCCCNCc1c(OC)ccc2c(OC)cccc12	28%	–	-5%	92% (active)	inactive	inactive	inactive	inactive
Nc1nc(N)c2c(Sc3ccccc3)cccc2n1	0%	–	-5%	97% (active)	inactive	inactive	inactive	inactive
O=C(Nc1ccc(Cl)cc1)Nc1cccc(-c2ccc(-c3nc4ccc(F)cc4[nH]3)cc2)c1	99% (active)	73% (active)	-1%	101% (active)	inactive	inactive	inactive	inactive
CC(C)(C)c1ccc(Cc2cccc3nc(N)nc(N)c23)cc1	51% (active)	–	4%	100% (active)	inactive	inactive	inactive	inactive
CC1CCc2sc(-c3nnc(SC(C)C(=O)N4CCCC4)o3)cc2C1 (stereo not drawn)	94% (active)	1%	2%	93% (active)	inactive	inactive	inactive	inactive
COc1ccc(Cl)cc1N1CCN(CCCNC(=O)c2ccc(-c3nc4ccncc4[nH]3)c(Br)c2)CC1	15%	5%	4%	86% (active)	inactive	inactive	inactive	inactive
Cc1[nH]c(C)c(-c2ccc(Oc3cccc(OC(F)(F)F)c3)cc2)c(=O)c1Br	96% (active)	–	-7%	100% (active)	inactive	inactive	inactive	inactive
COc1ccc2c(CNCCCCCCNCc3c(OC)ccc4cc(OC)ccc34)c(OC)ccc2c1	79% (active)	–	-7%	101% (active)	inactive	inactive	inactive	inactive
CC(C)CCNCC(O)Cn1c2ccc(Cl)cc2c2cc(Cl)ccc21 (stereo not drawn)	99% (active)	36%	3%	99% (active)	inactive	inactive	inactive	inactive
Cc1cccc2[nH]c(-c3ccc(-c4ccc(C(=O)NCCN5CCCC5)cc4)cc3)nc12	77% (active)	25%	3%	101% (active)	inactive	inactive	inactive	inactive
CC(C)(C)c1ccc(CN2CCCCC(NC(=O)c3cc(-c4ccccc4F)cs3)C2)cc1 (stereo not drawn)	99% (active)	6%	3%	101% (active)	inactive	inactive	inactive	inactive

Structure (SMILES)	growth inhibition [1]	inhibition [2]	inhibition [3]	growth inhibition [4]	outcome [5]	outcome [6]	outcome [7]	outcome [8]
COc1ccc(CC2(c3ccc(F)cc3)N=C(N)N(CCCc3ccccc3)C2=O)cc1 (stereo not drawn)	97% (active)	38%	0%	99% (active)	inactive	inactive	inactive	inactive
N#Cc1ccc2c(c1)CCN(CCC1CCC(NC(=O)/C=C/c3cnc4ccccc4c3)CC1)CC2 (stereo not drawn)	21%	22%	-1%	87% (active)	inactive	inactive	inactive	inactive
CC(C)c1ccc(Cn2cc(-c3ccncc3)c3cc(OCc4ccccc4)ccc32)cc1	88% (active)	–	-1%	99% (active)	inactive	inactive	inactive	inactive
CCCN1CCCN(Cc2cccc(NC(=O)c3ccc(-c4ccccc4)cc3)c2)CC1	15%	34%	1%	92% (active)	inactive	inactive	inactive	inactive
Cc1cc(NN=Cc2cccc([N+](=O)[O-])c2)c2ccc(C(F)(F)F)cc2n1	51% (active)	2%	1%	101% (active)	inactive	inactive	inactive	inactive
CN1CCCC(CN2CCN(Cc3ccc(-c4ccc(-c5nc6ccccc6[nH]5)s4)cc3)CC2)C1 (stereo not drawn)	100% (active)	57% (active)	-8%	100% (active)	inactive	inactive	inactive	inactive
Cc1c(C(C)(C)C)ccc2nc(N)nc(N)c12	-2%	–	-1%	89% (active)	inactive	inactive	inactive	inactive
COC(=O)Cn1c(C2CCN(CC3CCC(NC(=O)/C=C/c4ccc(Cl)c(Cl)c4)CC3)CC2)nc2ccccc21 (stereo not drawn)	17%	12%	4%	95% (active)	inactive	inactive	inactive	inactive
NCC(=O)NC12CC3CC(CC(C3)C1)C2	-4%	15%	-2%	87% (active)	inactive	inactive	inactive	inactive
CC(=O)Oc1c(Cl)c(C)nc(C)c1-c1ccc(Oc2ccc(Cl)cc2)cc1	96% (active)	–	0%	98% (active)	inactive	inactive	inactive	inactive
CCCCCCCN(Cc1ccc(OC(C)(C)C(=O)OCC)cc1)C(=O)Nc1ccc(Cl)cc1OCC	89% (active)	–	1%	95% (active)	inactive	inactive	inactive	inactive
CN=C(N)c1ccc(NC(=O)C=Cc2ccc(C(=O)Nc3ccc(C(N)=NC)cc3)cc2)cc1	100% (active)	–	1%	97% (active)	inactive	inactive	inactive	inactive
Cc1[nH]c(C)c(-c2ccc(Oc3cccc(C(F)(F)F)c3)cc2)c(=O)c1Br	97% (active)	–	4%	99% (active)	inactive	inactive	inactive	inactive
CC(CO)(CO)NCc1cc2ccc3ccsc3c2c2ccccc12	98% (active)	–	2%	96% (active)	inactive	inactive	inactive	inactive
COc1ccc(Cc2c(Cl)nc3nc(N)nc(N)c3c2C)c(OC)c1OC	-3%	–	-2%	98% (active)	inactive	inactive	inactive	inactive
CCC(C(C)C)n1ccc2c3c(N)nc(N)nc3ccc21 (stereo not drawn)	95% (active)	–	3%	95% (active)	inactive	inactive	inactive	inactive
CCCCc1cc(Cc2cnc(N)nc2N)cc(OC)c1OC	-1%	–	3%	86% (active)	inactive	inactive	inactive	inactive
COc1ccc(Cc2cnc(N)nc2N)cc1OCCCOc1ccccc1	4%	–	6%	91% (active)	inactive	inactive	inactive	inactive
CCc1nc(N)nc(N)c1-c1ccc2c(c1)CCCC2	-5%	–	-5%	95% (active)	inactive	inactive	inactive	inactive
CCCCc1nc2nc(N)nc(N)c2cc1CCC	-3%	–	-1%	97% (active)	inactive	inactive	inactive	inactive
CN(C)C(=S)N=Nc1c(O)[nH]c2ccccc12	96% (active)	–	2%	95% (active)	inactive	inactive	inactive	inactive
CCn1c(O)c(N=NC(=S)N2CCCC2)c2ccccc21	9%	–	4%	91% (active)	inactive	inactive	inactive	inactive
